Sampled rows, rich in hits. Any-hit rate of the full collection: about 3.8%.
NALP1 inh – inhibitors of NALP1 inflammasome in yeast; S. cerevisiae NALP1/ASC/caspase-1 growth, X-gal OD620, 72 h; inhibition, % at 10 µM; 280,000 tested, 0.61% active; in the data active = inhibition mostly above about 24%, no sharp cut-off; inactive = mostly below about 32%
HSF1 inhib – HSF1 inhibition; AID 2098; activity change, negative = inhibition, % at 7.5 µM (by protocol); 300,000 tested, 0.77% active; NIH3T3-HGL HSE-luciferase, MG132-induced, luminescence 8 h; hits give low values;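 active = more than half of replicate wells show activity change below -50%, luminescence cut by over half; inconclusive = some wells, but at most half, below -50%; inactive = no replicate well below -50%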;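 also: luciferase reports HSF-1 transcriptional activity via heat shock element; 0% = median of DMSO wells and -100% = zero luminescence signal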
HSF-1 act – increases HSF-1 driven luciferase reporter signal; NIH3T3-HGL HSF-1 luciferase reporter, MG132, 8 h; 100% = twice DMSO control signal; activation, % at 9 µM; 300,000 tested, 1.7% active;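 active = mean replicate activation of at least 50% with a set share of replicates each reaching 50%; inconclusive = only one of those two conditions met; inactive = mean below 50% and too few replicates reaching it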;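 also: 0% = median of the neutral control wells and 100% = twice that signal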
HSP90 refold inh – HSP90 refolding inhibition in rabbit reticulocyte lysate | AID 1789 | 290,000 tested, 0.91% active | luciferase refolding luminescence, 3 h | inhibition, % at 5.6 µM;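 active = inhibition above the screen-wide mean plus 3 SD, computed separately per campaign, cut at about 16% in these data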;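 also: 0% = DMSO wells and 100% = 60 µM geldanamycin wells; inhibitors lower the luminescence because luciferase stays unfolded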
p-CIP stab down – compounds decreasing mouse p/CIP protein stability | 290,000 tested, 0.01% active | decrease of EGFP signal, % at 10 µM | F442A p/CIP-EGFP cells, EGFP fluorescence, 16 h | Q05BA5;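 active = EGFP signal decrease of at least 30% at 10 µM or well 3 SD below plate mean, unless failing retest; inactive = the rest, including hits failing retest or dose response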
Target sequence (Q05BA5 1-1403): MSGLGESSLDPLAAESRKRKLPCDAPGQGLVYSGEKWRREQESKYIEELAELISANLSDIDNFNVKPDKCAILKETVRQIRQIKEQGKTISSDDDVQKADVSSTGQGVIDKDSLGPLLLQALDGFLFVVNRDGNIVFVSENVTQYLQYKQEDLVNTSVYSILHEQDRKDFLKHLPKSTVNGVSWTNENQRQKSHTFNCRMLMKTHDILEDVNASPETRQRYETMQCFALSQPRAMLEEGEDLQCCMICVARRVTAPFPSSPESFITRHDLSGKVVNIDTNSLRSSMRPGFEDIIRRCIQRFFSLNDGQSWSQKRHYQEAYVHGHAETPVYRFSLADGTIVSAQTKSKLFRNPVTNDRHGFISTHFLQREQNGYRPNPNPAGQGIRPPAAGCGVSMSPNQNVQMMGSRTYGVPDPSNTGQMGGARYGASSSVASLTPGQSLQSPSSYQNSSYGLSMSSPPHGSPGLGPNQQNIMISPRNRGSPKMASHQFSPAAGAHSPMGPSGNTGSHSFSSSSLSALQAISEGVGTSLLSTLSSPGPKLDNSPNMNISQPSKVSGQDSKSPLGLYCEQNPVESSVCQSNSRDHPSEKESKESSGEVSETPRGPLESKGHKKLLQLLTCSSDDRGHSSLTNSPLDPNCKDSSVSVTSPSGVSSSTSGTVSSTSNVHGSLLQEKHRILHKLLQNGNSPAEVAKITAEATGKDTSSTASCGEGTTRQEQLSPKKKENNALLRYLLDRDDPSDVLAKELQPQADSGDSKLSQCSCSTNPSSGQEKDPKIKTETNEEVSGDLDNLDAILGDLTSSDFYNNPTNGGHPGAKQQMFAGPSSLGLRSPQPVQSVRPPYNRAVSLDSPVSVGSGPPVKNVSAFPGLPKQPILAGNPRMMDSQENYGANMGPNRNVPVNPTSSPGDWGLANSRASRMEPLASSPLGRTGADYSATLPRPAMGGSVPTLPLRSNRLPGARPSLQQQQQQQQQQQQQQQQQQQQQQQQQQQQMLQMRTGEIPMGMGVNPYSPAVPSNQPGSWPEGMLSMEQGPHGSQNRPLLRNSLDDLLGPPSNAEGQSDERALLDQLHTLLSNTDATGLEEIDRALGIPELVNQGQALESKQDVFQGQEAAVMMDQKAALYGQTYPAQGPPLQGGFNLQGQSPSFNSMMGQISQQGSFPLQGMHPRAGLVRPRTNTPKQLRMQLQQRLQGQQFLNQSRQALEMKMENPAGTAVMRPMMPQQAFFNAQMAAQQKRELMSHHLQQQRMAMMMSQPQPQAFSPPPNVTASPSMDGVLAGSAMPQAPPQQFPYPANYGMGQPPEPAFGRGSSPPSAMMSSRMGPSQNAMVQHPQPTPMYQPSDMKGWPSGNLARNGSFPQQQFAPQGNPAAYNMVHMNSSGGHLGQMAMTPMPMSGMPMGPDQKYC
Hsp70 act – Hsp70 transcriptional activation, primary screen | 200,000 tested, 0.04% active | activation, % at 10 µM | HeLa Hsp70 promoter luciferase reporter, luminescence; scaled: vehicle 0, proteasome-inhibitor control 100%;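 active = activation above the mean across all tested compounds plus 3 SD, cutoff set per campaign, cut at about 5.5% in these data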;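 also: 100% = MG132 at 30 µM as the positive control and 0% = DMSO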
An asterisk follows results filed as active; ? = inconclusive; nt = no result shown.

SMILES	NALP1 inh	HSF1 inhib	HSF-1 act	HSP90 refold inh	p-CIP stab down	Hsp70 act
Nc1nc(N)c(C=Nc2ccc(Br)cc2)c(Nc2ccc(Br)cc2)n1	28	38	67*	3	-3	nt
NC(=O)[C@@H]1CCCN1C(=O)c1ccc2nc(Cc3cccc(Cl)c3)oc2c1	-4	8	18	-2	7	nt
COc1ccc(Cc2nc(C(=O)Nc3ccccc3)cs2)cc1	13	27	59*	-5	1	0
C=C(C(=O)c1ccccc1)C(CC(=O)c1ccccc1)c1ccccc1 (stereo not drawn)	1	86	144*	1	5	0
O=C1C=C(NCc2ccccc2)c2ccccc2C1=O	-9	51	70*	12	-22	0
Cn1c(SCC(=O)OCc2ccccc2)nnc1-c1ccco1	44*	-7	7	-1	3	0
CC1(C)CC(NC(=O)COc2ccc(Br)cc2Cl)CC(C)(C)N1	-6	-14	-19	6	-8	nt
O=C(/C=C/c1cccc(O)c1)c1ccc(N2CCOCC2)cc1	-5	61	74*	-4	1	nt
Oc1nc(Nc2ccccc2)sc1/C=C1\C=Nc2ccccc21	6	74	101*	5	-17	nt
COc1ccc(C)cc1NC(=O)C1CC(=O)N(Cc2ccco2)C1 (stereo not drawn)	-9	-4	-19	4	3	0
CC(C)(C)c1nc(NC(=O)Nc2ccccc2)sc1Br	18	7	5	-2	-5	0
COc1ccc(N2CCN(CC(=O)N3c4ccccc4CC3C)CC2)cc1 (stereo not drawn)	2	3	4	0	-10	nt
COc1ccc(/C=C(\NC(=O)c2ccc(OC)cc2)C(=O)Nc2ccccc2C(=O)O)cc1	10	-6	10	-2	-6	nt
CCc1ccc(NC(=O)c2sccc2-n2cccc2)cc1	6	15	53*	2	-5	0
NC(=O)c1nsc(C(=O)N(c2ccc3c(c2)OCCO3)C(C(=O)NCC2CCCO2)c2ccc(F)cc2)c1N (stereo not drawn)	3	-54*	-54	7	-18	nt
CCOc1cc(/C=N/NC(=O)CN2CCCCC2)ccc1OCc1ccc(Cl)cc1	35	37	58*	3	-4	0
CCOC(=O)Cc1csc(NC(=O)Nc2cccs2)n1	-3	-57*	-66	-6	-4	nt
CC1Cc2nc(SCC(=O)Nc3ccc4c(c3)OCO4)n(Cc3ccccc3)c(=O)c2S1 (stereo not drawn)	10	55	78*	-4	2	0
OCCN(Cc1ccccc1)Cc1cccc(Cl)c1Cl	3	-80*	-82	3	-19	0
O=C(Nc1nc2ccc(F)cc2s1)c1cccs1	7	35	80*	5	9	0
O=C1c2ccccc2C(=O)N1CSc1nnnn1-c1ccccc1	4	5	22	-1	6	0
Fc1ccc(CSc2nc3ccccc3[nH]2)cc1	2	28	61*	1	-1	0
NS(=O)(=O)c1cccc(NC(=O)Nc2ccc(Cl)cc2)c1	-2	10	30	0	-7	nt
CCC(=O)OCCNc1cc(Sc2nc3ccccc3s2)c2nonc2c1[N+](=O)[O-]	6	31	85*	4	-4	0
CC(C)C[C@H](NC(=O)c1nc[nH]c1C(=O)NCC(=O)OCc1ccccc1)C(=O)OC(C)(C)C	2	0	5	-1	-10	nt
SMILES	NALP1 inh	HSF1 inhib	HSF-1 act	HSP90 refold inh	p-CIP stab down	Hsp70 act
CCCCn1c(N)c(N(CC(C)C)C(=O)c2ccc(S(=O)(=O)N3CCC(C)CC3)cc2)c(=O)[nH]c1=O	nt	-4	3	nt	nt	nt
CC1(C)NC(=O)N(CC(=O)N2CCCC(C(F)(F)F)C2)C1=O (stereo not drawn)	nt	1	-8	nt	nt	nt
COc1ccc2[nH]c(=O)c(CN(C(=O)C(C)C)c3ccccc3OC)cc2c1	1	12	1	0	-14	nt
COC(=O)C1=C(CS(=O)(=O)c2ccc(Cl)cc2)NC(=O)NC1c1ccc(O)c(OC)c1 (stereo not drawn)	15	2	-18	-2	-4	nt
Clc1ccc(-c2ncc3ccccn23)cc1	8	38	63*	-1	0	0
COc1ccc(C(=O)/C=C/c2ccc(OC)c(Cn3nnc4ccccc43)c2)cc1	8	44	80*	-3	15	0
COc1cccc(N/C=C/c2onc(C)c2[N+](=O)[O-])c1	-3	32	66*	0	-14	0
Nc1ccc(NS(=O)(=O)c2ccccc2)cc1	-6	-5	10	-3	2	0
C/C(CC(=O)Nc1cccc2c1CCCC2)=N\NC=O	0	14	17	4	-6	0
Cc1ccc(NC(=O)Cc2ccc(-n3cccc3)cc2)c(C)c1	23	-53*	-64	1	-19	0
CCOC(=O)C1CCCN(C(=O)C2CCN(S(=O)(=O)c3c(C)noc3/C=C/c3ccccc3F)CC2)C1 (stereo not drawn)	1	13	35	0	1	nt
Cc1cc(S(=O)(=O)Nc2ccc(C(=O)NCC(c3ccccc3)N(C)C)cc2)ccc1F (stereo not drawn)	29*	-7	-20	-6	-12	nt
COC(=O)Cc1[nH]n(-c2nc3ccccc3s2)c(=O)c1C(C)=Nc1ccc(Cl)cc1	nt	-68*	-71	8	-7	nt
Cc1ccn2cc(CCNC(=O)C3CC=CCC3C(=O)O)nc2c1 (stereo not drawn)	nt	0	1	8	-18	nt
CCOC(=O)c1c(C)oc2c1c1c(c3ccccc32)OCN(CCCC(=O)O)C1	5	31	57*	0	-18	nt
CN1C(=O)C(=O)/C(=C(/O)c2ccccc2)C1c1ccc([N+](=O)[O-])cc1 (stereo not drawn)	16	0	-5	-3	-5	nt
Cn1c(/C=C/c2ccccc2)nc2ccccc2c1=O	18	-80*	-84	2	3	nt
Cc1onc(-c2c(Cl)cccc2Cl)c1C(=O)Nc1nc(C(C)(C)C)cs1	36*	-3	13	4	-9	nt
CCN(CCN(C)C)C(=O)Cn1ncc2c1-c1cc(C)ccc1OC2	41*	5	-4	-4	-10	0
Cc1cc(C)c(S(C)(=O)=O)c(Oc2ccc(C(C)(C)C)cc2)n1	30*	-3	3	5	-14	0
O=C(NC1CCCC1)C(c1ccc(F)cc1)N(C(=O)c1csnn1)C1CCCC1 (stereo not drawn)	3	5	0	2	-6	nt
CCOc1ccc(NC(=S)N(Cc2ccc(Cl)cc2)Cc2ccco2)cc1	20	121	176*	5	-3	0
COCc1ccc(C(=O)NC2CCCc3c2cnn3-c2ccc(C)c(C)c2)o1 (stereo not drawn)	22	0	4	-1	-5	nt
Cc1c(/C(O)=C2\C(=O)C(=O)N(CCCN(C)C)C2c2ccccc2)cnn1-c1ccccc1 (stereo not drawn)	7	nt	nt	42*	4	0

Screens deposited in PubChem BioAssay by several laboratories.
